Measured values from PubChem BioAssay AID1159580 (chemical genetic matrix, 2015).
The whole screen tested about 5,500 compounds, of which about 2,000 (36%) were called active. Inconclusive results (about 18%) are left out. No stated cut-off is given here; in the data, active means normalized growth mostly below about 0.91 (no sharp cut-off); inconclusive means no clear call, values can overlap the other calls; inactive means mostly above about 0.92. The list shows a part of the results.

Test: chemical genetic growth profiling, strain panel (AID 1159580);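 further: tested at 20 µM; growth read once vehicle control cultures reached saturation at 30 °C; 1 = growth at the plate median or of vehicle wells; lower values mean less growth of the strain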
Settings: S. cerevisiae deletion strains, growth OD
[1] = locus YAL013W, strain DEP1, hits give low values
[2] = locus YBR229C, strain ROT2, hits give low values
[3] = locus YDL101C, strain DUN1, hits give low values
[4] = locus YDR150W, strain NUM1, hits give low values
[5] = locus YEL061C, strain CIN8, hits give low values
[6] = locus YGR078C, strain PAC10, hits give low values
[7] = locus YHR030C, strain SLT2, hits give low values
[8] = locus YHR087W, strain rtc3, hits give low values
[9] = locus YJR043C, strain POL32, hits give low values
[10] = locus YJR075W, strain HOC1, hits give low values
[11] = locus YLR039C, strain RIC1, hits give low values
[12] = locus YLR058C, strain SHM2 (second series), hits give low values
[13] = locus YLR085C, strain ARP6, hits give low values
[14] = locus YLR262C, strain YPT6, hits give low values
[15] = locus YML094W, strain GIM5, hits give low values
[16] = locus YMR219W, strain ESC1, hits give low values
[17] = locus YMR263W, strain SAP30, hits give low values
[18] = locus YNL128W, strain TEP1, hits give low values
[19] = locus YNL153C, strain GIM3, hits give low values
[20] = locus YNL298W, strain CLA4 (second series), hits give low values
[21] = locus YNL322C, strain KRE1, hits give low values
[22] = locus YNR030W, strain Alg12, hits give low values
[23] = locus YPL055C, strain LGE1, hits give low values
[24] = locus YPL241C, strain CIN2, hits give low values
[25] = locus YPR135W, strain CTF4, hits give low values
[26] = locus YAL040C, strain CLN3, hits give low values
[27] = locus YCL061C, strain MRC1 (second series), hits give low values
[28] = locus YDR363W, strain ESC2, hits give low values
[29] = locus YER002W, strain NOP16, hits give low values
[30] = locus YNL175C, strain NOP13, hits give low values
[31] = locus YNL197C, strain WHI3, hits give low values
[32] = locus YNL224C, strain SQS1, hits give low values
[33] = locus YOR083W, strain WHI5 (second series), hits give low values

Measured: normalized growth

Cc1cccc(C)c1N=C1SCCS1
inactive: [1] 1 | [2] 0.99 | locus YCL061C, strain MRC1, hits give low values 0.982 | [3] 0.986 | locus YDL134C, strain PPH21, hits give low values 1.02 | [4] 0.902 | [5] 1.01 | [6] 0.99 | locus YGR229C, strain SMI1, hits give low values 0.997 | [7] 0.929 | [8] 0.988 | [9] 0.995 | [10] 0.996 | locus YKL190W, strain CNB1, hits give low values 1 | [11] 0.941 | [12] 0.996 | [13] 0.99 | [14] 0.978 | [15] 0.978 | [16] 0.996 | [17] 0.934 | locus YMR307W, strain GAS1, hits give low values 0.93 | [18] 1 | [19] 0.966 | [20] 0.99 | [21] 0.988 | [22] 1 | [23] 0.906 | [24] 0.865 | [25] 0.887

CN(C)CCC(c1ccc(Cl)cc1)c1ccccn1 (stereo not drawn)
inactive: [26] 0.987 | [27] 0.999 | [28] 0.993 | [29] 0.987 | [6] 1.01 | [7] 0.962 | locus YHR079C, strain IRE1, hits give low values 0.97 | locus YJL095W, strain BCK1, hits give low values 0.999 | locus YJR066W, strain TOR1, hits give low values 0.927 | [10] 0.991 | locus YLR113W, strain HOG1, hits give low values 1.01 | [19] 0.998 | [30] 1 | locus YNL183C, strain NPR1, hits give low values 0.941 | [31] 1.03 | [32] 1.01 | [21] 0.992 | [33] 1.01 | locus YOR231W, strain MKK1, hits give low values 0.971 | [24] 0.998 | locus YPL256C, strain CLN2, hits give low values 0.94

Cc1cccc(C)c1OCC(N)C(C)C (stereo not drawn)
inactive: [1] 1.01 | [26] 0.995 | [27] 1 | [28] 0.999 | [29] 0.998 | [10] 1.01 | [18] 0.988 | [19] 1.02 | [30] 1.02 | [31] 1 | [32] 0.998 | [33] 1

O=C1NC2CC2N1C(=O)OCc1ccccc1 (stereo not drawn)
inactive: [1] 1 | [2] 1 | [3] 1.01 | [4] 1.02 | [5] 0.956 | [6] 1.01 | [7] 1.06 | [8] 0.969 | locus YJL187C, strain SWE1, hits give low values 0.991 | [9] 0.993 | [10] 1.01 | [11] 0.99 | [12] 0.995 | [13] 0.978 | [14] 1.02 | [15] 0.992 | [16] 1 | [17] 0.978 | [19] 1.01 | [20] 0.954 | [21] 1 | [22] 0.988 | [23] 0.99 | [24] 1.01 | [25] 1.03
